Results taken from PubChem BioAssay AID1159580 (chemical genetic matrix, 2015).
The campaign covered roughly 5,500 compounds. About 2,000 (36%) were called active. Not shown: some 18% with an inconclusive outcome. Rule as the data show it: active = normalized growth mostly below about 0.91 (no sharp cut-off); inconclusive = no clear call, values can overlap the other calls; inactive = mostly above about 0.92. Some of the results follow.

Test: chemical genetic growth profiling, strain panel (AID 1159580);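 also: tested at 20 µM; growth read once vehicle control cultures reached saturation at 30 °C; 1 = growth at the plate median or of vehicle wells; lower values mean less growth of the strain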
Settings: S. cerevisiae deletion strains, growth OD
[1] = locus YAR019C, strain CDC15, hits give low values
[2] = locus YBL105C, strain PKC1, hits give low values
[3] = locus YBR135W, strain CKS1, hits give low values
[4] = locus YBR136W, strain MEC1, hits give low values
[5] = locus YBR160W, strain CDC28, hits give low values
[6] = locus YDL017W, strain CDC7, hits give low values
[7] = locus YDL028C, strain MPS1, hits give low values
[8] = locus YDL101C, strain DUN1, hits give low values
[9] = locus YDL108W, strain KIN28, hits give low values
[10] = locus YDL132W, strain cdc53, hits give low values
[11] = locus YDL214C, strain PRR2, hits give low values
[12] = locus YDR052C, strain DBF4, hits give low values
[13] = locus YDR054C, strain cdc34, hits give low values
[14] = locus YDR226W, strain ADK1, hits give low values
[15] = locus YDR477W, strain SNF1, hits give low values
[16] = locus YER123W, strain YCK3, hits give low values
[17] = locus YER133W, strain GLC7, hits give low values
[18] = locus YFL009W, strain cdc4, hits give low values
[19] = locus YFL029C, strain CAK1, hits give low values
[20] = locus YFR003C, strain YPI1, hits give low values
[21] = locus YFR019W, strain FAB1, hits give low values
[22] = locus YFR028C, strain CDC14, hits give low values
[23] = locus YGR040W, strain KSS1, hits give low values
[24] = locus YGR052W, strain FMP48, hits give low values
[25] = locus YGR092W, strain DBF2, hits give low values
[26] = locus YHR030C, strain SLT2, hits give low values
[27] = locus YHR079C, strain IRE1, hits give low values
[28] = locus YHR082C, strain KSP1, hits give low values
[29] = locus YHR205W, strain SCH9, hits give low values
[30] = locus YIL147C, strain SLN1, hits give low values
[31] = locus YJL095W, strain BCK1, hits give low values
[32] = locus YJL128C, strain PBS2, hits give low values
[33] = locus YJL157C, strain FAR1, hits give low values
[34] = locus YJR016C, strain ILV3, hits give low values
[35] = locus YJR066W, strain TOR1 (second series), hits give low values
[36] = locus YJR066W, strain TOR1, hits give low values
[37] = locus YKL048C, strain ELM1, hits give low values
[38] = locus YKL067W, strain YNK1, hits give low values
[39] = locus YKL101W, strain HSL1, hits give low values
[40] = locus YKL193C, strain SDS22, hits give low values
[41] = locus YKL203C, strain TOR2, hits give low values
[42] = locus YLR113W, strain HOG1, hits give low values
[43] = locus YLR133W, strain CKI1, hits give low values
[44] = locus YLR403W, strain SFP1, hits give low values
[45] = locus YML070W, strain DAK1, hits give low values
[46] = locus YMR001C, strain CDC5, hits give low values
[47] = locus YMR205C, strain PFK2 (second series), hits give low values
[48] = locus YMR277W, strain FCP1, hits give low values
[49] = locus YNL006W, strain LST8, hits give low values
[50] = locus YNL020C, strain ARK1, hits give low values
[51] = locus YNL161W, strain CBK1, hits give low values
[52] = locus YNL183C, strain NPR1, hits give low values
[53] = locus YNL207W, strain RIO2, hits give low values
[54] = locus YNL222W, strain SSU72, hits give low values
[55] = locus YNL307C, strain MCK1 (second series), hits give low values
[56] = locus YOL078W, strain AVO1, hits give low values
[57] = locus YOL136C, strain PFK27, hits give low values
[58] = locus YOR061W, strain CKA2, hits give low values
[59] = locus YOR119C, strain RIO1, hits give low values
[60] = locus YOR231W, strain MKK1, hits give low values
[61] = locus YOR329C, strain SCD5, hits give low values
[62] = locus YPL031C, strain PHO85, hits give low values
[63] = locus YPL153C, strain RAD53, hits give low values
[64] = locus YPL204W, strain HRR25, hits give low values
[65] = locus YPL209C, strain IPL1, hits give low values
[66] = locus YPL256C, strain CLN2, hits give low values
[67] = locus YPR025C, strain CCL1, hits give low values
[68] = locus YPR106W, strain ISR1, hits give low values
[69] = locus YPR111W, strain DBF20, hits give low values
[70] = strain NNK1, hits give low values
[71] = strain TSCII, hits give low values
[72] = locus YAL013W, strain DEP1, hits give low values
[73] = locus YBR229C, strain ROT2, hits give low values
[74] = locus YDR150W, strain NUM1, hits give low values
[75] = locus YEL061C, strain CIN8, hits give low values
[76] = locus YGR078C, strain PAC10, hits give low values
[77] = locus YHR087W, strain rtc3, hits give low values
[78] = locus YJR043C, strain POL32, hits give low values
[79] = locus YJR075W, strain HOC1, hits give low values
[80] = locus YLR039C, strain RIC1, hits give low values
[81] = locus YLR058C, strain SHM2 (second series), hits give low values
[82] = locus YLR085C, strain ARP6, hits give low values
[83] = locus YLR262C, strain YPT6, hits give low values
[84] = locus YML094W, strain GIM5, hits give low values
[85] = locus YMR219W, strain ESC1, hits give low values
[86] = locus YMR263W, strain SAP30, hits give low values
[87] = locus YNL153C, strain GIM3, hits give low values
[88] = locus YNL298W, strain CLA4 (second series), hits give low values
[89] = locus YNL322C, strain KRE1, hits give low values
[90] = locus YNR030W, strain Alg12, hits give low values
[91] = locus YPL055C, strain LGE1, hits give low values
[92] = locus YPL241C, strain CIN2, hits give low values
[93] = locus YPR135W, strain CTF4, hits give low values

Measured: normalized growth

Cc1c(Cl)cccc1NC(=S)N1CCCN(c2ccc(C(F)(F)F)cc2[N+](=O)[O-])CC1
active: [26] 0.842 | [42] 0.859
inactive: [1] 0.991 | [2] 0.979 | [3] 0.992 | [4] 0.971 | [5] 0.994 | [6] 0.993 | [7] 0.995 | [8] 0.977 | [9] 0.978 | [10] 0.986 | [11] 0.971 | [12] 0.991 | [13] 0.976 | [14] 0.987 | [15] 0.983 | [16] 0.988 | [17] 0.969 | [18] 0.98 | [19] 0.994 | [20] 0.987 | [21] 0.957 | [22] 0.995 | [23] 0.98 | [24] 1.04 | [25] 0.964 | [27] 0.89 | [28] 1.06 | [29] 1 | [30] 0.989 | [31] 1.01 | [32] 0.942 | [33] 0.951 | [34] 0.982 | [35] 0.974 | [36] 1.02 | [37] 0.984 | [38] 0.974 | [39] 0.988 | [40] 0.995 | [41] 1.01 | [43] 0.955 | [44] 0.952 | [45] 0.992 | [46] 0.961 | [47] 0.979 | [48] 0.997 | [49] 0.982 | [50] 0.972 | [51] 0.979 | [52] 1.05 | [53] 0.982 | [54] 0.984 | [55] 0.964 | [56] 0.989 | [57] 0.965 | [58] 0.963 | [59] 1.05 | [60] 0.993 | [61] 0.981 | [62] 0.979 | [63] 1 | [64] 0.931 | [65] 0.99 | [66] 0.866 | [67] 0.99 | [68] 0.969 | [69] 0.956 | [70] 0.985 | [71] 0.981

Cc1c(Cl)cccc1NC(=S)N1CCCN(c2nc3ccc(Cl)cc3s2)CC1
inactive: [1] 0.977 | [2] 0.977 | [3] 0.983 | [4] 0.979 | [5] 0.978 | [6] 0.972 | [7] 0.978 | [8] 0.965 | [9] 0.983 | [10] 0.99 | [11] 0.97 | [12] 0.986 | [13] 0.975 | [14] 0.984 | [15] 0.933 | [16] 0.936 | [17] 0.941 | [18] 0.98 | [19] 0.968 | [20] 0.985 | [21] 1.01 | [22] 0.98 | [23] 0.937 | [24] 0.975 | [25] 0.722 | [27] 0.7 | [28] 1.06 | [29] 0.97 | [30] 0.981 | [31] 0.863 | [32] 0.957 | [33] 0.897 | [34] 0.978 | [35] 0.84 | [36] 0.947 | [37] 0.97 | [38] 0.947 | [39] 0.963 | [40] 0.978 | [41] 0.974 | [43] 0.941 | [44] 0.898 | [45] 0.972 | [46] 0.982 | [47] 0.971 | [48] 0.976 | [49] 0.963 | [50] 0.909 | [51] 0.986 | [52] 0.989 | [53] 0.976 | [54] 0.98 | [55] 0.951 | [56] 0.992 | [57] 0.942 | [58] 0.87 | [59] 0.974 | [60] 0.876 | [61] 0.974 | [62] 0.937 | [63] 0.908 | [64] 0.876 | [65] 0.978 | [67] 0.975 | [68] 0.981 | [69] 0.992 | [70] 0.984 | [71] 0.976
active: [26] 0.625 | [42] 0.794 | [66] 0.772

O=C(c1ccccc1)C1CCN(c2ccc(C(F)(F)F)cc2[N+](=O)[O-])CC1
inactive: [72] 0.995 | [73] 1.01 | [8] 0.995 | locus YDL134C, strain PPH21, hits give low values 1.01 | [74] 1 | [75] 1 | [76] 0.982 | [26] 1.02 | [77] 0.98 | [78] 1 | [79] 0.946 | [80] 1.02 | [81] 0.997 | [82] 0.953 | [83] 1.01 | [84] 1.01 | [85] 0.996 | [86] 0.998 | locus YMR307W, strain GAS1, hits give low values 0.991 | [87] 0.991 | [88] 1.02 | [89] 1.01 | [90] 1.04 | [91] 0.999 | [92] 0.931 | [93] 0.978

CC(C)(C)C1=NN(c2nc3ccc(Cl)cc3s2)C(=O)C1
active: [1] 0.484 | [2] 0.0905 | [3] 0.0897 | [4] 0.102 | [5] 0.111 | [6] 0.0926 | [7] 0.105 | [8] 0.496 | [9] 0.516 | [10] 0.436 | [11] 0.104 | [12] 0.116 | [13] 0.225 | [15] 0.11 | [16] 0.0976 | [17] 0.11 | [18] 0.11 | [19] 0.0958 | [20] 0.0998 | [21] 0.109 | [22] 0.101 | [23] 0.121 | [24] 0.114 | [25] 0.0994 | [26] 0.106 | [27] 0.111 | [28] 0.121 | [29] 0.00427 | [30] 0.104 | [31] 0.104 | [32] 0.103 | [33] 0.101 | [34] 0.118 | [35] 0.0988 | [36] 0.108 | [37] 0.119 | [38] 0.144 | [39] 0.0952 | [40] 0.093 | [41] 0.1 | [42] 0.14 | [43] 0.107 | [44] 0.00206 | [45] 0.1 | [46] 0.15 | [47] 0.0849 | [48] 0.262 | [49] 0.12 | [50] 0.107 | [51] 0.429 | [52] 0.105 | [53] 0.179 | [54] 0.504 | [55] 0.107 | [56] 0.0851 | [57] 0.111 | [58] 0.0975 | [59] 0.114 | [60] 0.104 | [61] 0.299 | [62] 0.0965 | [63] 0.0988 | [64] 0.11 | [65] 0.0986 | [66] 0.121 | [67] 0.124 | [68] 0.199 | [69] 0.463 | [70] 0.106 | [71] 0.48
inactive: [14] 0.898

O=[N+]([O-])c1cc(C(F)(F)F)ccc1N1CCN(CCO)CC1
inactive: [72] 0.995 | [73] 0.987 | [8] 0.989 | [74] 1 | [75] 0.993 | [76] 0.977 | [26] 0.953 | [77] 1.03 | locus YJL187C, strain SWE1, hits give low values 1 | [78] 0.991 | [79] 0.986 | [80] 0.978 | [81] 0.982 | [82] 0.981 | [83] 0.97 | [84] 0.992 | [85] 0.997 | [86] 0.937 | [87] 0.99 | [88] 0.941 | [89] 0.982 | [90] 0.943 | locus YOL006C, strain TOP1, hits give low values 0.941 | [91] 1.03 | [92] 0.974 | [93] 0.893
